Screens as filed in PubChem.
Glyco luc inh = blocks N-linked glycosylation in D54 reporter cells; D54 ERlucT glycosylation luciferase reporter, 24 h; percent of 100 nM tunicamycin response; reporter increase, % at 12.5 µM; 360,000 tested, 0.23% active; AID 588692;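 active = mean luciferase reporter signal, scaled so untreated is 0 and the glycosylation-blocking control 100, at or above a set limit in every replicate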;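 note: luciferase carries N-glycosylation sites so blocking glycosylation raises the light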
PglD DTNB = blocks C. jejuni PglD acetyltransferase activity. 360,000 tested, 0.098% active. purified PglD enzyme, DTNB colorimetric CoA detection. inhibition, % at 12.5 µM; in the data active = inhibition above about 16%, passing the limit was not always enough
DENV2 CPE = DENV2-induced cell death inhibition | DENV2-infected cells, cytopathic effect rescue, plate reader | CPE inhibition, % at 9.99 µM | 350,000 tested, 1.7% active | AID 651640; in the data active = CPE inhibition above about 20%, passing the limit was not always enough; tested in BHK-21 cells
Rtt109 Vps75 = blocks Candida albicans Rtt109/Vps75 acetyltransferase activity. purified Rtt109/Vps75, ThioGlo CoA-SH fluorescence, 4 h. Q5AAJ8. 330,000 tested, 0.16% active. inhibition, % at 34.9 µM;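 active = inhibition of at least 50% in every replicate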
Target sequence (Q5AAJ8 whole entry, looked up): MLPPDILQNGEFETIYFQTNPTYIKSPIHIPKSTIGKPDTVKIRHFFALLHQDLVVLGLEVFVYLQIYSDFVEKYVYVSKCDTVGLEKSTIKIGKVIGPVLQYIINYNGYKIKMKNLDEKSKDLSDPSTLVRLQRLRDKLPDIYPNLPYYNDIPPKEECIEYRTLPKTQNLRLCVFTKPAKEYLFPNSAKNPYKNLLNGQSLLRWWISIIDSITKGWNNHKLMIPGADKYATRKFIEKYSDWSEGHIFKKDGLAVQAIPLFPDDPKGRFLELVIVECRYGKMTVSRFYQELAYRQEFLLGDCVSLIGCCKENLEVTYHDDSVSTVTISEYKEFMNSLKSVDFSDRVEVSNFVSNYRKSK
A number is an active result; - = inactive; . = not tested or not shown; ! = a repeat was not active. This excerpt belongs to a sample that is enriched for hits.

SMILES | Glyco luc inh | PglD DTNB | DENV2 CPE | Rtt109 Vps75
C[C@@H]1CCCCO[C@@H](CN(C)C(=O)Nc2ccc(C(F)(F)F)cc2)[C@H](C)CN([C@H](C)CO)C(=O)c2cc(NS(=O)(=O)c3ccccc3)ccc2O1 | . | - | 38.4 | .
Cc1noc(C)c1NC(=O)Nc1cccc2c1O[C@H](CN(C)S(=O)(=O)c1ccc(F)cc1)[C@H](C)CN([C@@H](C)CO)C2=O | . | - | - | .
CS(=O)(=O)N1CCC2CC1c1cc(-c3ccccc3)ccc12 (centres undefined) | - | - | - | -
CN1CCC(=O)N([C@H](COc2ccccc2)Cc2ccccc2)CC1 | - | - | 20 | -
Cc1noc(C)c1NC(=O)N(C)C[C@H]1Oc2c(cccc2N(C)C)C(=O)N([C@@H](C)CO)C[C@H]1C | . | - | - | .
COc1ccc(NC(=O)N(C)C[C@H]2OCCCC[C@H](C)Oc3ccc(NS(=O)(=O)c4cn(C)cn4)cc3C(=O)N([C@H](C)CO)C[C@@H]2C)cc1 | - | - | 25.2! | .
CC(C)C[C@@H](CO)N1CCN(Cc2ccccc2)CCC1=O | - | - | . | -
O=S(=O)(Nc1ccc(O)c(Sc2nc3ccccc3s2)c1)c1cccc2ccccc12 | - | . | . | 58
CCCNC(=O)N[C@@H]1CC[C@@H](CCNS(=O)(=O)c2cccc(F)c2)O[C@@H]1CO | . | - | - | .
Cn1cnc(S(=O)(=O)N2CC[C@H]3[C@H](CO)Nc4ccc(-c5ccccc5)cc4[C@H]32)c1 | . | - | - | .
C[C@H](CO)N1C[C@H](C)[C@@H](CN(C)Cc2ccncc2)Oc2ccc(NC(=O)Cc3cn(C)c4ccccc34)cc2CC1=O | . | - | - | .
C[C@@H]1CN([C@@H](C)CO)C(=O)Cc2cc(NS(=O)(=O)c3ccc(Cl)cc3)ccc2O[C@@H]1CN(C)Cc1ccc(C(=O)Nc2ccccc2N)cc1 | . | . | - | .
O=C(C[C@H]1CC[C@@H]2[C@H](COC[C@@H](O)CN2S(=O)(=O)c2cccc(Cl)c2)O1)NCCCN1CCOCC1 | . | - | - | .
C[C@@H]1CN([C@@H](C)CO)C(=O)c2c(c3ccccc3n2C)-c2ccccc2CO[C@H]1CN(C)Cc1cccc(O)c1 | . | . | 25.3 | .
O=C(N/N=C\C=C\c1ccc([N+](=O)[O-])o1)c1cccs1 | 41 | - | - | -
CO[C@@H]1CN(C)C(=O)c2cc(NC(=O)c3ccc(F)cc3)ccc2OC[C@H](C)N(C(=O)CN(C)C)C[C@@H]1C | . | - | - | .
COc1ccc(CCNC(=O)c2c(C)nn(CC(C)C)c2Cl)cc1OC | - | - | 95 | -
Cc1ccc(S(=O)(=O)N[C@@H]2C=C[C@H](CC(=O)NCc3ccccc3F)O[C@@H]2CO)cc1 | . | - | - | .
O=C(C[C@@H]1CC[C@@H]2[C@H](COC[C@H](O)CN2C(=O)Nc2ccc(Cl)c(Cl)c2)O1)NCc1ccc(Cl)c(Cl)c1 | . | - | 44 | .
Nc1ccn([C@@H]2O[C@H](C(=O)NCc3ccc4c(c3)OCO4)[C@@H](O)[C@H]2O)c(=O)n1 | - | - | - | .
CCS(=O)(=O)N1CCCCN2[C@H](C1)[C@H](c1ccc(C#Cc3ccccn3)cc1)[C@@H]2CO | . | - | 52 | .
CNC[C@H]1OCCCC[C@@H](C)Oc2ccc(NS(=O)(=O)c3cn(C)cn3)cc2C(=O)N([C@@H](C)CO)C[C@H]1C | . | - | 64 | .
CCCN=CC1=C(O)CC(c2ccccc2)CC1=O (centres undefined) | - | . | . | -
CO[C@H]1CC[C@H]2CCN(C)C(=O)C[C@@H](c3ccccc3)CN(C)C(=O)c3cc(C#N)ccc3OC[C@H]1O2 | . | - | - | .
O=C([C@@H]1[C@@H](CO)[C@@H]2Cn3c(cccc3=O)[C@H]1N2CC1CCCC1)N1CCOCC1 | . | . | - | .
SMILES | Glyco luc inh | PglD DTNB | DENV2 CPE | Rtt109 Vps75
CO[C@H]1CN(C)C(=O)c2cc(NC(=O)c3ccc4c(c3)OCO4)ccc2OC[C@H](C)N(CCC(F)(F)F)C[C@@H]1C | . | . | 23 | .
CO[C@H]1CN(C)C(=O)c2cc(NS(=O)(=O)c3cccc(F)c3)ccc2OC[C@@H](C)N(Cc2cc(F)ccc2F)C[C@@H]1C | . | - | 22 | .
N#C[C@@H]1[C@@H](c2ccc(/C=C/c3ccccc3)cc2)[C@@H](CO)N1C(=O)C1CCCCC1 | . | - | - | .
Brc1ccc(-c2noc(CCc3ccccc3)n2)o1 | - | - | 56 | -
COc1ccc(OC)c(Nc2nc(=O)c3cccnc3s2)c1 | - | . | . | 112
C[C@H](CO)N1C[C@H](C)[C@H](CN(C)S(=O)(=O)c2ccc(F)cc2)OCCCC[C@H](C)Oc2ccc(NS(=O)(=O)c3ccc(F)cc3)cc2C1=O | . | - | - | .
COCCNC(=O)C1(C)CCCN(C(=O)c2ccc(C(F)(F)F)cc2)C1 (centres undefined) | - | - | 50 | .
C[C@@H]1CN([C@@H](C)CO)C(=O)c2c(c3ccccc3n2C)-c2ccccc2CO[C@H]1CN(C)C(=O)Nc1cccc(Cl)c1Cl | . | . | 40 | .
Cc1cc(NS(=O)(=O)c2ccc(NC(=O)COc3c(C)cc(Br)cc3C)cc2)no1 | 33 | - | - | -
C[C@H](CO)N1C[C@H](C)[C@@H](CN(C)C(=O)Nc2ccc(F)cc2)Oc2ncc(Br)cc2C1=O | . | - | - | .
